Data on 53 molecules can be found in PubChem BioAssay AID588342 (National Center for Advancing Translational Sciences (NCATS), 2011).

About 25,000 (6.9%) of roughly 360,000 compounds were called active. Not shown: some 9% with an inconclusive outcome. Calls come from the whole dose curve; as a rule, active = well fitted inhibition curve with a large enough effect; inconclusive = small, poorly fitted or top-dose-only effect; inactive = flat fitted curve, though single readings scatter. Shown is part of a subset that was picked to be rich in actives. Entries that show only a call come without a potency.

For this assay, the target named is Luciferin 4-monooxygenase (Photinus pyralis) (UniProt P08659). As to the kind of experiment: qHTS profiling assay for firefly luciferase inhibitor/activator using purifed enzyme and Km concentrations of substrates (counterscreen for miR-21 project). Note: nearly all actives have a fitted effect of over 55% in size. The following applies: purified FLuc, luminescence inhibition; series mostly up to 57.5 µM. The source says: MLPCN Grant: 1 R21 NS059478-01 (miR-21 grant) Assay Provider: NCGC NCGC Assay Overview: Firefly (Photinus pyralis) luciferase is one of the most commonly used transcriptional reporters for a number of reasons. It is considered one of the more dynamically responsive reporters -that is, responsive to changes in reporter transcription - as it requires no post-translational modifications and is enzymatically active directly after protein synthesis (Wood, 1998). Additionally, the half-life of the luciferase protein is short relative to other reporter-gene products (Wood, 1995). Whereas reporters with long half-lives potentially allow for increased signal due to accumulation of reporter-gene product, once accumulated in the cell, dynamic changes in reporter-gene expression may be difficult to detect(Fan and Wood, 2007; Almond et al., 2004). It has been shown that wild-type P. pyralis luciferase has a half-life of approximately […] hours in mammalian cells (Thompson et al., 1991). Firefly luciferase reporter-gene assays are also generally considered one of the most sensitive assay types (Wood, 1995; Wood, 1998). Although light produced in a bioluminescence reaction is of lower intensity than that produced during fluorescence emission, this is offset by little to no background light inherent to luminescent assays. Thus the luciferase reporter can be expressed at much lower levels than fluorescent proteins while still providing robust signal. # However, it was initially observed, in 1991, by Thompson et al., that compounds that resemble the substrates of firefly luciferase (FLuc) can act as competitive inhibitors of the enzyme, and that these compounds, upon interaction with luciferase in the cell, can actually stabilize the protein and increase its half-life. Accumulated intracellular FLuc protein can be measured as an increase in luminescence signal, upon addition of detection reagents (which contain high concentrations of FLuc substrates) commonly used in high-throughput screening. In cell-based reporter gene assays that use FLuc as the reporter gene to quantitate the potential influence of a given compound against the target biology, this apparent increase in luminescence can mistakenly be interpreted as identification of a compound that is active against the target of interest. This is the case for the miR-21 FLuc reporter gene assay used to identify inhibitors of the miR-21 pathway (PubChem AID 2289) - compounds of interest will inhibit miR-21 biogenesis/expression or activity, and are identified by causing an increase in luminescence, due to increased FLuc translation. However, FLuc inhibitory compounds that stabilize the FLuc protein will give an identical read-out, making it difficult to distinguish compounds that are active against the target from those active against FLuc. Previous profiling work to determine the prevalence of compounds that affect FLuc enzymatic activity (PubChem AID 411) identified that ~3% of the MLSMR library (then at ~72K) inhibited FLuc. […] Since the MLSMR had grown to ~350K compounds, and since it was expected that a significant percentage of compounds found active in the miR-21 FLuc assay would be FLuc inhibitors, the library was screened for activity against FLuc using a biochemical assay of purified FLuc and KM concentrations of FLuc substrates (D-luciferin and ATP).
Sequence of Luciferin 4-monooxygenase (Photinus pyralis) (P08659 whole entry, looked up): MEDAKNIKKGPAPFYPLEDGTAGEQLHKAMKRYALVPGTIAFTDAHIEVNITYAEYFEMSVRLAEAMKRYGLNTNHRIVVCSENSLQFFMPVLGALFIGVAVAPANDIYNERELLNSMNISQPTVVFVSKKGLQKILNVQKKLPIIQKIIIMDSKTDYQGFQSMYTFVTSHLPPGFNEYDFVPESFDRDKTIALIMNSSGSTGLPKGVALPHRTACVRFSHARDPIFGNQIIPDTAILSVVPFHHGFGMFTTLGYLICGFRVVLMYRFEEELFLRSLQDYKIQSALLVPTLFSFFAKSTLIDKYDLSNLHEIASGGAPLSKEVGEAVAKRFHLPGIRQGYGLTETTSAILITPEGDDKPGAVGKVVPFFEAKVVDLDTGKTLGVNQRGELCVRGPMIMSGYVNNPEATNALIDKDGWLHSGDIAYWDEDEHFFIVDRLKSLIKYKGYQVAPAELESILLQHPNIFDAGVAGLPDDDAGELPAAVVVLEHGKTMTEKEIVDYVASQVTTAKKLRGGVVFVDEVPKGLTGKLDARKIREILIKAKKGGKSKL
NCGC Assay Protocol Summary: Reagents: 50mM Tris acetate, pH 7.5; 10mM Mg acetate; 10uM D-luciferin (Sigma #L9504); 10uM ATP; 0.01% Tween-20; 0.05% BSA; 10nM P. pyralis luciferase (Sigma #L9506) Control compounds used were two known firefly luciferase inhibitors (compounds (2) and (5) in Auld et al., 2010), and DMSO. […]
For the molecule `CSCCC(NC(=O)c1ccccc1)C(=O)N1CCN(Cc2ccc(Cl)cc2)CC1` (stereo not drawn), the Potency result is “inactive”. In the case of `Cc1cccc(N=Nc2c(C)[nH]n(-c3ccccc3)c2=O)c1` it was 19 µM (active); in that of `Cc1ccc(OCC(=O)Nc2ccc(OCc3cc(=O)n4c(C)csc4n3)cc2)cc1C`, “inactive”. For the molecule `CCc1ccccc1NC(=O)N1CCN(C(=O)c2nsc3ccccc23)CC1`, the Potency entry was “inactive”.

For `O=C(CC1Oc2ccc(Cl)cc2NC1=O)NCc1ccccc1` (stereo not drawn), the Potency result is “inactive”. Consider `CCc1ccc(NC(=O)N2CCN(C(=O)c3nsc4ccccc34)CC2)cc1`, for which the Potency entry was “inactive”.

As for `CN(Cc1ccccc1)S(=O)(=O)c1ccc(F)c(C(=O)Nc2cccc(Cl)c2Cl)c1`, the Potency entry was “inactive”.

Take `Nc1nc(SCC(=O)NCCN2CCOCC2)nc2sc3c(c12)CCC3`: the Potency entry was “inactive”. On to `Cc1cccc(OCC(=O)Nc2ccc(C(=O)O)cc2NC(=O)COc2cccc(C)c2)c1`, for which the Potency entry was “inactive”. For `O=C(CC1SC(=Nc2ccccc2)N(Cc2ccccn2)C1=O)Nc1cccc(Cl)c1` (stereo not drawn), the Potency result was “inactive”. Then `Cc1nc(NC(=O)c2ccc3c(c2)OCCO3)ccc1Br`, with 1.51 µM (active). Then `CCNC(=O)CC1C(=O)N(c2ccc(OC)cc2)C(=O)N1CCOC` (stereo not drawn), with “inactive”; and `Cn1c(S(=O)(=O)O)nc2ccccc21`, with “inactive”; and `Cc1ccc(-c2nc3cccc(C)n3c2Nc2ccc3c(c2)OCCO3)cc1`, with “inactive”. Regarding `CC(=O)c1ccc(NC(=O)C2CCN(S(=O)(=O)c3c(C)noc3/C=C/c3ccc(C)cc3)CC2)cc1`, the Potency result was “inactive”. As for `COc1cc(OC)cc(-c2c(-c3ccc(F)cc3)c3cc(-c4ccc5cc[nH]c5c4)ccc3n2C)c1`, the Potency entry was “inactive”. For the molecule `CCCn1nnnc1NC(=O)COc1ccc(Cl)cc1C`, the Potency entry is “inactive”. As for `NC(=O)Cn1cc(/C=N\NS(=O)(=O)c2ccccc2)c2ccccc21`, the Potency result is “inactive”. For `O=C(Nc1ccc2c(c1)CCC2)c1cccc(S(=O)(=O)Nc2ccccc2Cl)c1`, the Potency was 21.3 µM (active). Regarding `C/C(=C\C(=O)c1cccnc1)Nc1ccc(C)c(C)c1`, the Potency was 6.75 µM (active).

Take `O=C(N/N=C/c1ccc2c(c1)OCO2)c1ccc(Cn2cc([N+](=O)[O-])cn2)o1`: the Potency is 6.75 µM (active). As for `CCOc1ccc(OCC)c(NC(=O)c2cc(C)nc3c2c(C)nn3-c2cccc(Cl)c2C)c1`, the Potency entry is “inactive”. In the case of `Cn1c(C(=O)N2CCC(C(=O)N3CCN(c4ccccc4)CC3)CC2)cc2sccc21` it was “inactive”; in that of `Cc1nc2ccccc2c(=O)n1NC(=O)c1ccccc1`, “inactive”.

Turning to `CN(c1ccccc1)S(=O)(=O)c1ccc(Cl)c(C(=O)NCCc2c[nH]c3ccccc23)c1`, the Potency entry is “inactive”.

Turning to `O=C(NCc1ccco1)c1sc2cccc(F)c2c1Cl`, the Potency entry is “inactive”. `CCn1c2ccccc2c2nnc(N3CCN(c4cc(C)ccc4C)CC3)nc21`: the Potency result is “inactive”.

For the molecule `Cc1ccc(C)c(N2CCN(S(=O)(=O)c3ccc4c(c3)C(C(C)C)C(=O)N4)CC2)c1` (stereo not drawn), the Potency result is “inactive”.

Regarding `CC(C)Nc1ccc(-n2nc3ccccc3[n+]2[O-])cc1`, the Potency was 1.9 µM (active).

For `C/C(=N\NC(=O)c1cc(-c2ccc(O)cc2)nc2ccccc12)c1cccnc1`, the Potency is 6.01 µM (active). In the case of `CCOc1ccc(S(=O)(=O)c2cn(Cc3ccccc3)c3ccc(OCC)cc3c2=O)cc1` it was “inactive”; in that of `O=C(Nc1ccccc1Cl)c1ccc2nsnc2c1`, 19 µM (active). Consider `Cc1cc(-n2nc(C)cc2C)n2nc(C)c(-c3ccccc3)c2n1`, for which the Potency result was “inactive”.

For the molecule `COc1ccc(CNc2nc(-c3ccccc3)nn2C(=O)c2ccccc2OC)cc1`, the Potency result was “inactive”. As for `O=C(Nc1cccc(Cl)c1)c1csnn1`, the Potency entry was “inactive”. As to `Cc1cc(O)c(C(c2ccccc2)N2CCN(c3ccccc3F)CC2)c(=O)n1Cc1ccco1` (stereo not drawn), the Potency result is “inactive”.

On to `COC(=O)c1scc(-c2ccccc2)c1S(=O)(=O)Nc1ccccc1`, for which the Potency result was “inactive”. On to `Cc1cc(C)cc(NC(=O)CSc2nc3nccnc3c(=O)n2CCc2c[nH]c3ccccc23)c1`, for which the Potency entry was “inactive”. For `COCCCNC(=O)c1ccc(CNS(=O)(=O)c2ccc(NC(C)=O)cc2)cc1`, the Potency is 16.9 µM (active).

Consider `CCn1c(SCC(=O)c2ccc(Cl)s2)nnc1-c1cccs1`, for which the Potency was 16.9 µM (active). Consider `COc1ccccc1CNS(=O)(=O)c1cc(Br)cc2c1N(C(C)=O)C(C)C2` (stereo not drawn), for which the Potency entry is “inactive”. Turning to `Cc1ccc(NC(=O)c2cc3cc(C)ccc3n2C)cc1`, the Potency entry was “inactive”. Then `CC1=NNC(=O)C1CCC(=O)N/N=C\c1ccc(Cl)c(Cl)c1` (stereo not drawn), with “inactive”; and `O=C(/C=C/c1ccco1)Nc1cccc(-c2nc3ccccc3[nH]2)c1`, with 7.57 µM (active); and `Cc1cc(C)c2c(=O)[nH]c(SCC(=O)Nc3ccc(Br)cc3)nc2n1`, with “inactive”. In the case of `CSc1nnc2ccc(-c3ccc(C)cc3)nn12` it was “inactive”; in that of `Cc1cccc(N(CC(=O)Nc2ccc(-c3nc4ccc(C)cc4s3)cc2)S(C)(=O)=O)c1`, 5.36 µM (active). Turning to `CC(=O)NCc1ccc(-c2csc(NC(=O)CCCc3nc4ccccc4c(=O)[nH]3)n2)cc1`, the Potency entry is “inactive”. Then `O=C(COC(=O)/C=C/c1cccs1)NC1CCCCC1`, with “inactive”; and `CCCc1c(C(=O)O)cnn1-c1ccc(Cl)cc1`, with “inactive”. In the case of `O=C(Nc1ccccc1F)C(c1ccccc1)N1Cc2ccccc2C1=O` (stereo not drawn), the Potency result is “inactive”. Turning to `CCOC(=O)N1CCN(C(=O)COc2ccc3oc4c(c3c2)CCCC4)CC1`, the Potency entry was “inactive”.

As to `COC(=O)/C=C/C(=O)NCc1ccco1`, the Potency result is “inactive”.
